# Experimental data from PubChem BioAssay (Tox21).
# Results filed as inconclusive are left out. Entries that show only a call come without a potency. Active and inactive are the calls of the source. The call rests on the fitted dose curve.
# Assay: qHTS assay to identify small molecule agonists of the NFkB signaling pathway - cell viability counter screen (AID 1159515); further: nearly all actives have a fitted effect of over 55% in size
# Details: NFkB-bla ME-180 viability, CellTiter-Glo luminescence, 5 h; series mostly up to 61 µM
# Description: National Center for Advancing Translational Sciences [NCATS]
# NIH Chemical Genomics Center [NCGC]
# U.S. Environmental Protection Agency [EPA]
# National Institutes of Environmental Health Sciences [NIEHS]
# National Toxicology Program [NTP]
# U.S. Food and Drug Administration [FDA]
# Transcription factors and their stimulated target gene expression play pivotal roles across many cellular processes including responses to environmental stimuli. Proper regulation of associated pathways is critical to maintain cell health and function. Constitutive activation of transcription factor pathways has been implicated in tumors as it may block cellular functions such as apoptosis and lead to invasion and metastasis. One important transcription factor that stimulates gene expression in response to cytokines, UV radiation, and other stimuli is nuclear factor-kappa B (NFkB). To measure activation of the NFkB pathway, the CellSensor NFkB-bla ME-180 cell line (Life Technologies, Carlsbad, CA) that stably expresses beta-lactamase reporter gene under the regulation of a NF-kB response element was used. This assay allows measurement of the NFkB pathway activity induced by compounds in a ME-180 cell line. This system quantitates NF-kB activity using a FRET-based assay system where beta-lactamase expression disrupts FRET, allowing for fluorescent measurement of activity. This cell line has been used to screen the Tox21 10K compound library and to identify compounds that induce the NFkB pathway activity. The cytotoxicity of the Tox21 compound library against the NFkB-bla ME-180 cell line was tested in parallel by measuring cell viability using the CellTiter-Glo assay in the same wells.
# Tox21 Assay Protocol Summary:
# NFkB-bla ME-180 cells were dispensed at 2,000 cells/6 uL of assay medium per well into black wall/clear-bottom 1536-well plates using a Multidrop Combi (ThermoFisher Scientific, Waltham, MA) dispenser. After the assay plates were incubated at 37 C and 5% CO2 for an overnight, 23 nL of compounds dissolved in DMSO, positive controls or DMSO only was transferred to the assay plate by a Pintool station (Kalypsys, San Diego, CA). The assay plates were incubated at 37 C and 5% CO2 for 5 hr. One uL of LiveBLAzer B/G FRET substrate (Life Technologies) was added using a Flying Reagent Dispenser (Aurora Discovery, San Diego, CA) and the plates were incubated at room temperature for 1.5 hr. Fluorescence intensity (405 nm excitation, 460 nm and 530 nm emissions) was measured using an Envision plate reader (PerkinElmer, Shelton, CT). For cytotoxicity, 3 ul/well of CellTiter-Glo reagent was added into the assay plates using an FRD. After 30 min incubation at room temperature, the luminescence intensity was measured using a ViewLux plate reader (PerkinElmer).
# Potency means the concentration at half of the fitted maximal effect.
Compound,"activity, negative = cytotoxic",Potency
O=C(O)CNCC(=O)O,11.1% [at 6.95 µM] (inactive),–
O=C1CCCCCCCCCCCC(=O)OCCO1,–,inactive
CCCCCCCCCCCC(=O)OC[C@@H](O)[C@H]1OC[C@H](OCCO)[C@H]1OCCO,–,inactive
CC(=O)[O][Al][O]C(C)=O,–,inactive
Nc1cccc(S(=O)(=O)c2cccc(N)c2)c1,–,inactive
CN(C)c1ccc(CCO)cc1,–,inactive
CC(=O)c1ccc2c(c1)N(CCCN1CCC(CCO)CC1)c1ccccc1S2,–,inactive
Nc1c(CC(=O)O)cccc1C(=O)c1ccc(Br)cc1,–,inactive
COc1ccc(S(=O)(=O)N2C(=O)[C@@](c3ccccc3OC)(N3C[C@H](O)C[C@H]3C(=O)N(C)C)c3cc(Cl)ccc32)c(OC)c1,–,inactive
CCOC(=O)Cc1cccc2ccccc12,–,inactive
CCC(C)O (stereo not given),–,inactive
CCCCC/C=C\C/C=C\CCCCCCCC(=O)NC(C)c1ccccc1 (stereo not given),–,inactive
NC(N)=NCCC[C@H](N)C(=O)O,7.11% [at 6.95 µM] (inactive),–
Cc1ncc(CO)c(C=O)c1O,–,inactive
O=P(O)(OCc1ccccc1)OCc1ccccc1,–,inactive
CCCCC,–,inactive
CO[C@@H]1[C@H](OC(=O)/C=C/C=C/C=C/C=C/C(=O)O)CC[C@]2(CO2)[C@H]1[C@@]1(C)O[C@@H]1CC=C(C)C,–,inactive
C=C(C)C(=O)OCCO,–,inactive
CN(C)CCCN1c2ccccc2Sc2ccccc21,–,inactive
CCCCNc1ccc(C(=O)OCCOCCOCCOCCOCCOCCOCCOCCOCCOC)cc1,–,inactive

Compound,"activity, negative = cytotoxic",Potency
Cc1cccc(Nc2ccccc2)c1,–,inactive
O=C(NCCO[N+](=O)[O-])c1cccnc1,–,inactive
O=[N+]([O-])c1ccc(NCCO)c(OCCO)c1,–,inactive
Nc1ccccc1S(=O)(=O)c1ccccc1,–,inactive
CC(C)(COC(=O)c1ccccc1)COC(=O)c1ccccc1,–,inactive
Cc1ccc(C(C)OC(=O)C2(C)CCC(C(=O)O)C2(C)C)cc1 (stereo not given),–,inactive
Nc1ccc(N)c2c1C(=O)c1ccccc1C2=O,–,inactive
CCCCCCCCCOS(=O)(=O)O,–,inactive
CCCCOC(=O)CCCCCCCC(=O)OCCCC,–,inactive
O=S(c1cc(Cl)cc(Cl)c1O)c1cc(Cl)cc(Cl)c1O,–,inactive
c1ccc(CNCCNCc2ccccc2)cc1,–,inactive
CCCCCCCCCCO[C@@H]1O[C@H](CO)[C@@H](O)[C@H](O)[C@H]1O,–,inactive
CN1Cc2cc(C(=O)N3CCC(C4CCNCC4)CC3)ccc2NC(CC(=O)O)C1=O (stereo not given),–,inactive
CCc1c(C(=O)NN2CCCCC2)nn(-c2ccc(Cl)cc2Cl)c1-c1ccc(Br)cc1,–,inactive
NCc1ccccc1Sc1ccccc1CO,–,inactive
CCCCCCCN,–,inactive
CCN(CC)CCOC(=O)C(c1ccccc1)C1CCCCC1 (stereo not given),–,inactive
COc1ccnc(CS(=O)c2nc3ccc(OC(F)F)cc3[nH]2)c1OC (stereo not given),–,inactive
Cc1cccc(C)c1OCC(=O)N[C@@H](Cc1ccccc1)[C@@H](O)C[C@H](Cc1ccccc1)NC(=O)[C@H](C(C)C)N1CCCNC1=O,–,19 µM (active)
CC(C)Cc1ccc(C(C)C(=O)OCc2ccccn2)cc1 (stereo not given),–,inactive
